From PubChem BioAssay (NCATS)
This is one part of the list. Inconclusive results are not listed. Values without a mark were called inactive. Active and inactive are the calls of the source. Calls follow the shape of the dose curve; as a rule, active = well fitted inhibition curve with a large enough effect; inconclusive = small, poorly fitted or top-dose-only effect; inactive = flat fitted curve, though single readings scatter.

tested on: NanoLuc luciferase (engineered Oplophorus gracilirostris luciferase); assay: Biochemical coelenterazine-based NLuc counterscreen for small molecule modulators of PMP22 gene expression - Km assay (AID 1508639); conditions: secreted NLuc enzyme, coelenterazine luminescence, Km conditions; series mostly up to 57.5 µM; activity change, negative = inhibition: at the top concentration;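 as to activity change, negative = inhibition: substrate at 15 µM coelenterazine with 5 min compound preincubation before enzyme addition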
Source text: Assay Provider: Jim Inglese Ph.D. National Center for Advancing Translational Science, National Institutes of Health, Rockville, MD CMT is a heterogeneous group of neurological disorders that affect approximately 1 in 2,500 people. In particular, the most common form of CMT, CMT1A is genetically linked to the duplication of the PMP22 gene which leads to Schwann cell overexpression, thus manifesting itself as a typical case of dose-sensitive diseases. To identify small molecule compounds that can mediate the expression of PMP22 we developed a phenotypic assay screening strategy by utilizing genome editing techniques to construct Schwann cell lines containing novel reporter technology to monitor the transcriptional or translational regulation of PMP22. For high sensitivity we use a bioluminescent reporter system embedded in the 3' UTR of the PMP22 gene (S16(c9) Pmp22-F2sN) to identify compounds that inhibit gene expression. […] We can further discriminate the effect of all transcriptionally active molecules on PMP22 translation or stability with an assay that incorporates a short NLuc peptide (HiBiT) at the C-terminus of expressed PMP22 (S16(f8) PMP22-HiBiT) allowing alpha complementation and luminescence detection of membrane-associated PMP22 protein. These assays were screened against the NCATS Sytravon Library Collection. Miniaturization of these assays to 1536-well plate format for quantitative high throughput screening (qHTS) yielded rich data sets immediately from the qHTS assay (S16(c9) Pmp22-F2sN), when compared with data from a cell viability assay (Cell TiterGlo) to identify compounds that decreased the output signals through cellular toxicity to streamline the selection process of actives for subsequent characterization using the HiBiT assay (S16(f8) PMP22-HiBiT).
Biochemical Coelenterazine-based solution NLuc assay (Km assay) PROTOCOL TABLE (format as described by Inglese J, Shamu CE and Guy RK. 2007) SEQUENCE No. (e.g., 1, 2, 3, etc.); PARAMETER (e.g., Cells, Incubation, Reagent, etc.); VALUE and DESCRIPTION. 1. Reagent. Add 2 uL substrate per well into Greiner 1536-well white/solid bottom high base, medium binding plates. 2. Compounds. Library compounds and controls added at 23nL per well, transferred by Pin Tool. 3. Incubation. Incubate plates 5 min at ambient temperature. 4. Reagent. Add 2uL NLuc enzyme solution per well of Greiner 1536-well plates. 5. Incubation. Incubate plates at room temperature for 10 min., protect from light. 6. Detector. FLuc luminescence measured using CCD-based camera (Viewlux). NOTES (numbers refer to Sequence numbers above; values are from representative experiments) 1. Freshly prepared 15 uM Coelenterazine, 0.3M Sodium Ascorbate, 0.005M NaCl and 0.1% TritonX in PBS pH7.4, filtered through […]. 4. Enzyme was obtained by filtering media of S16 cells expressing secreted NLuc (Inglese et al. 2014) grown to 80-90% confluency in DMEM High Glucose, No Phenol Red media + 10% heat inactivated FBS + 1% Pen/Strep supplemented media6. Luminescence Read (Fluc): Clear filter; Exposure = 10 sec, Gain = High, Speed = Slow, Binning = 2X 6. Luminescence Read (Nluc): Clear filter; Exposure = 1 sec, Gain = High, Speed = Slow, Binning = 2X REFERENCES: 1. Inglese J, Shamu CE and Guy RK, Reporting data from high throughput screening of small molecule libraries, Nature Chemical Biology, 2007, 3(8): 438-441. doi.org/10.1038/nchembio0807-438 2. Yasgar A, Shinn P, Jadhav A, Auld DS, Michael S, Zheng W, Austin CP, Inglese J and Simeonov A, Compound Management for Quantitative High-Throughput Screening. J. Assoc. Lab. Auto., 2008, 13: 79-89. doi: 10.1016/j.jala.2007.12.004 3. Inglese, J., Dranchak, P., Moran, J. J., Jang, S. W., Srinivasan, R., Santiago, Y., Zhang, L., Guha, R., Martinez, N., MacArthur, R., Cost, G. J., and Svaren, J. (2014) Genome editing-enabled HTS assays expand drug target pathways for Charcot-Marie-tooth disease, ACS Chem Biol 9, 2594-2602.
% is scaled to controls: 0 for no effect and ±100 for the full control effect; potency is read from the fitted curve at half-maximal effect.

| SMILES | activity change, negative = inhibition [%] | Potency |
| --- | --- | --- |
| CCOC(=O)c1ccc(NC(=O)CSc2nc3c([nH]c4ccccc43)c(=O)n2C)cc1 | -8.06 | – |
| CC(=O)N1CCCc2cc(S(=O)(=O)N3CCCC(C(=O)N4CCN(c5cccc(Cl)c5)CC4)C3)ccc21 (stereo unspecified) | 7.45 | – |
| Cc1ccc(OCCSc2nc3ccc(NC(=O)COc4ccc(C)cc4)cc3s2)cc1 | -1.1 | – |
| Cc1ccccc1CNC(=O)CSc1nnc(C)c2c(C)n(-c3ccccc3)nc12 | -1.41 | – |
| COc1ccc(-c2onc(C)c2C)cc1S(=O)(=O)NCC1CCN(Cc2cccc(F)c2)CC1 | 7.67 | – |
| CCCn1c(=N)c(C(=O)NCc2ccccc2)cc2c(=O)n3cccc(C)c3nc21 | -13.3 | – |
| CCOc1ccc(NC(=O)c2c(NC(=O)Cc3ccccc3)sc3c2CCC(C)C3)cc1 (stereo unspecified) | – | 17.2 µM (active) |
| O=C(c1ccc2c(c1)N(Cc1ccc(F)cc1)C(=O)c1ccccc1S2(=O)=O)N1CCN(c2ccccn2)CC1 | – | 1.93 µM (active) |
| CCOC(=O)C1CCN(C(=O)CSc2c3c(nc4ccc(Cl)cc24)CCCC3)CC1 | -3.72 | – |
| CCOC(=O)c1ccc(N2C(=O)c3n[nH]c(C)c3C2c2ccc(O)c(OC)c2)cc1 (stereo unspecified) | – | 19.3 µM (active) |
| CCC1=Nc2cc(C(=O)NCCCOC(C)C)ccc2Sc2ccc(C)cc21 | -0.336 | – |
| COc1ccccc1Nc1c2c(nc3ccc(NC(=O)/C=C/c4cc(OC)c(OC)c(OC)c4)cc13)CCCC2 | – | 1.93 µM (active) |
| CCCn1c2ccccc2c2cnn(CC(=O)NCC3CCN(Cc4ccc(C)cc4)CC3)c(=O)c21 | 6.62 | – |
| CCOCCCNC(=O)c1c(NC(=O)c2nc(SC)ncc2Cl)sc2c1CCCC2 | 2.95 | – |
| CCC1CCCCN1CCCNC(=O)c1cc2c(Cl)nc3ccccc3c2s1 (stereo unspecified) | 2.64 | – |
| CCCCOc1ccc(CN2C(=O)C(=O)c3cc(Br)cc(C)c32)cc1OC | 0.323 | – |

| SMILES | activity change, negative = inhibition [%] | Potency |
| --- | --- | --- |
| COc1cccc(NC(=O)CSC2=Nc3ccccc3C3=NC(CC(=O)NC4CCCCC4)C(=O)N23)c1 (stereo unspecified) | 1.03 | – |
| CCc1ccc(C2CC(=O)c3c([nH]c(C(=O)OCc4ccc(C)cc4)c3C)C2)cc1 (stereo unspecified) | 1.45 | – |
| CCOC(=O)c1c(C)[nH]c(CCC(=O)NCCCN2CCN(c3cc(C)ccc3C)CC2)c1C | -2.31 | – |
| O=C(c1ccc(C(F)(F)F)cc1)N1CCC(c2nc(-c3ccc(S(=O)(=O)N4CCCC4)cc3)no2)CC1 | 3.36 | – |
| O=C(NCCCN1CCN(c2cccc(Cl)c2)CC1)c1nnc(Cc2ccc(F)cc2Cl)o1 | -8.09 | – |
| CCOC(=O)c1c(C)[nH]c(CCC(=O)NCCCN2CCN(c3cccc(Cl)c3)CC2)c1C | -1.54 | – |
| CCCS(=O)(=O)c1ncc(Cl)c(C(=O)Nc2scc(-c3ccccc3)c2C(=O)OCC)n1 | -0.943 | – |
| COc1ccc(CCNC(=O)c2cc(=O)c3c(C)cc(C)cc3o2)cc1OC | – | 0.273 µM (active) |
| Cc1cc(OCC(=O)NCC2(N(C)C)CCCCC2)cc(C)c1Cl | 2.33 | – |
| Cc1cccc(Nc2cc(C)nc(-n3nc(C)cc3C)n2)c1 | – | 9.68 µM (active) |
| Cc1ccc(CCNC(=O)C2CCN(c3nnc(-n4cccc4CNc4ccc(C)cc4)s3)CC2)cc1 | 4.33 | – |
| CC(C)(C)c1ccc(C(=O)NCC(c2ccco2)S(=O)(=O)c2ccc(F)cc2)cc1 (stereo unspecified) | 7.58 | – |
| Cc1cc(F)ccc1NS(=O)(=O)c1ccc(-n2cccn2)cc1 | – | 13.7 µM (active) |
| Cc1nnc(SCC(=O)NCc2ccccc2Cl)c2nn(-c3ccccc3)c(C)c12 | -7.95 | – |
| Cc1ccc(C)n1-c1nnc(N2CCC(C(=O)NCc3ccccc3Cl)CC2)s1 | 2.9 | – |
